Assay in all cases: NCI-60 one-dose screen, 48 h (100 = growth as untreated, 0 = no growth, -100 = all killed)
Test [1] concerns A549/ATCC NSCLC. To be noted: 10 µM unless noted.
For test [2], the system named is 786-0 renal. To be noted: 10 µM unless noted.
Test [3] concerns SF-539 CNS. To be noted: 10 µM unless noted.
Test [4] has as its system HCT-15 colon. To be noted: 10 µM.
Test [5] deals with SNB-75 CNS. The settings on record: 10 µM unless noted.
The test system of test [6] is SNB-19 CNS. To be noted: 10 µM unless noted.
Test [7] concerns UACC-62 melanoma. The settings on record: 10 µM unless noted.
The test system of test [8] is SN12C renal. To be noted: 10 µM unless noted.
Test [9] deals with TK-10 renal. To be noted: 10 µM unless noted.
The subject of test [10] is ACHN renal. The settings on record: 10 µM unless noted.
Test [11] deals with OVCAR-8 ovarian. The settings on record: 10 µM unless noted.
Test [12] deals with OVCAR-5 ovarian. To be noted: 10 µM unless noted.
Test [13] has as its system NCI/ADR-RES ovarian. The settings on record: 10 µM unless noted.
Test [14] deals with T-47D breast. The settings on record: 10 µM unless noted.
The subject of test [15] is MDA-MB-435 melanoma. To be noted: 10 µM unless noted.
Test [16] concerns MCF7 breast. The settings on record: 10 µM unless noted.
Test [17] relates to DU-145 prostate. To be noted: 10 µM unless noted.
Test [18] deals with SF-268 CNS. The settings on record: 10 µM unless noted.
Test [19] relates to HL-60(TB) leukemia. The settings on record: 10 µM unless noted.
The test system of test [20] is OVCAR-3 ovarian. The settings on record: 10 µM unless noted.

In PubChem BioAssay (NCI) one finds growth data, which are given here for eight compounds.

The panel holds about 83,000 compounds, 20% with a hit somewhere; the sample as a whole holds those more often.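 Note: values are percent growth. 100 is the growth of untreated cells, values between 100 and 0 indicate rising inhibition; between -100 and 0 indicates cell death.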 Values without a mark were called inactive. The source made the active and inactive calls. How the source made its calls: active means growth percent below 10; inactive means the rest.

In the case of `CC12CC[C@H](O)C=C1/C(=N/O)CC1C2CCC2(C)C1CC[C@@H]2O` (some centres undefined), the growth was 103% in [1]; 80.1% in test [2]; 100% in test [3]; 97.9% in test [4]; 79.2% in [5]; 104% in test [6]. For the same compound, the growth is 94.3% in [7]; 104% in test [8]; 102% in test [9]; 95.5% in test [10]; 107% in [11]; 96.2% in test [12]. The growth was 101% in test [13], 77.6% in test [14], 90.7% in test [15] and 85.6% in test [16].
With `O=C(O)C1(Br)CC12c1ccccc1-c1ccccc12` (centres undefined), the growth in test [1] was 98.4%; in test [2], 101%; in [17], 111%; in test [18], 100%; in [3], 103%; in test [4], 101%. For the same compound, the growth in test [5] was 104%; in test [6] it was 104%; in [7], 103%; in test [8], 107%; in test [9], 88%; in [10] it was 99%. Moreover, the growth is 94% in test [19]; 99.6% in test [11]; 104% in test [12]; 103% in test [20]; 104% in test [13]; 82.5% in [14]. Moreover, the results for the growth in [15] and in [16] were 108% and 93.4%, respectively.
Regarding `OC1CCCCC1N1CCC(c2ccccc2)CC1` (centres undefined), the growth in test [1] was 106%; in test [2], 93.1%; in test [17], 112%; in test [18], 106%; in test [3], 119%; in [4] it was 110%. Further, the growth in [5] is 86%; in test [6], 117%; in [7], 115%; in test [8] it was 109%; in test [9], 99%; in test [10] it was 109%. Besides, the growth in test [19] is 86.2%; in test [11] it was 103%; in [12], 107%; in test [20], 106%; in [13], 99.7%; in [14], 96.8%. Moreover, the growth in [15] is 100%; in test [16], 94.1%.
As to `CCOc1c(Cl)cc(CNC(C)C(O)c2ccccc2)cc1OC` (centres undefined), the growth was 29.3% in [1]; 89.1% in test [2]; 57% in [17]; 66.8% in [18]; 82.8% in [3]; 47.1% in [4]. For the same compound, the growth in [5] was -15.5% (active); in test [6], 91.6%; in test [7], 63.2%; in test [8], 79.8%; in test [9], 90.5%; in test [10], 76.8%. Moreover, the growth was 20.5% in test [19]; 56.5% in test [11]; 103% in [12]; 67.4% in test [20]; 50.9% in [13]; 86% in [14]. Further, the growth in test [15] is 1.97% (active); in test [16], 42.9%.
Consider `Clc1ccc(SSC(Cl)(Cl)Cl)cc1`, for which the growth was 100% in test [1]; 106% in test [2]; 114% in test [17]; 104% in test [18]; 103% in test [3]; 112% in test [4]. In addition, the growth is 106% in test [5]; 121% in [6]; 116% in test [7]; 102% in [8]; 102% in test [10]; 113% in test [19]. The growth is 107% in [11]; 105% in test [12]; 108% in test [20]; 117% in test [13]; 114% in [14]; 105% in test [15]. Also, the growth in test [16] was 108%.
With `Oc1ccccc1OB(Oc1ccccc1O)N(CCCl)CCCl`, the growth in test [1] is 67%; in test [2] it was 92.3%; in [17], 86.9%; in test [18], 63.5%; in [3], 63.2%; in test [4], 75.7%. The growth in test [5] is 92.8%; in [6] it was 87.2%; in [7], 94.7%; in [8] it was 78.4%; in [9], 98.9%; in test [10], 86.1%. The growth was 0.713% (active) in [19]; 77.2% in test [11]; 102% in test [12]; 73.8% in test [20]; 85% in test [13]; 101% in [14]. In addition, the growth was 87.4% in test [15] and 88.2% in test [16].
In the case of `COC[CH2][Hg][C]#[C][Hg][CH2]COC`, the growth was 99.1% in test [1]; 41.7% in [2]; 87.6% in [17]; 93.7% in test [18]; 90.7% in test [3]; 97.1% in [4]. The growth in test [5] is 83%; in [6], 108%; in test [7] it was 106%; in test [8] it was 96%; in [9], 119%; in test [10], 98.7%. The growth in test [19] is 89.3%; in test [12], 116%; in [20] it was 113%; in test [13], 102%; in test [14], 91.7%; in test [15], 43%. The growth in test [16] is 55.3%.
Take `CC(=O)O[C@@H]1C2=C(C)C3(CC3)[C@@](C)(O)C(=O)C2=C[C@@]1(C)CO`: the growth is 6.08% (active) in [1]; 0.386% (active) in [2]; 5.53% (active) in test [17]; 6.35% (active) in test [18]; -33.1% (active) in test [3]; 0.741% (active) in [4]. In addition, the growth in test [5] is -85.7% (active); in test [6] it was 7.37% (active); in test [7], -69.8% (active); in test [8], 12.4%; in test [9], 4.18% (active); in test [10] it was -6.63% (active). Also, the growth was -4.61% (active) in test [19]; 7.82% (active) in test [11]; 4.7% (active) in [12]; -9.99% (active) in test [20]; -5.59% (active) in test [13]; 7.72% (active) in test [14]. Besides, the growth in test [15] was -85% (active); in test [16], 1.42% (active).
